# Compound activity from PubChem BioAssay.
# Shown are actives, neighbours in structure and some others; about 1.8% of the full set was active somewhere.
# LYPLA2 inh – counter-screen for PME1 inhibitors: inhibitors of human LYPLA2; O95372; recombinant LYPLA2, FP-Rh probe fluorescence polarization; inhibition, % at 5.9 µM; hit rate 0.38% among 320,000; AID 2177;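 active means inhibition above the screen-wide mean plus 3 SD, limit set per campaign, cut at about 26% in these data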
# LYPLA1 inh – counter-screen for PME1 inhibitors: inhibitors of human LYPLA1. O75608. recombinant LYPLA1, FP-Rh probe fluorescence polarization. inhibition, % at 5.9 µM. hit rate 0.16% among 320,000. AID 2174;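 active means inhibition above the mean of all tested compounds plus 3 SD, set per campaign, cut at about 14% in these data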;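 further: inhibitors block serine hydrolase probe labeling of LYPLA1 so polarization falls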
# Fam108B inh – blocks mouse Fam108B hydrolase in RBBP9 counter-screen; recombinant Fam108B, FP-Rh probe fluorescence polarization; inhibition, % at 9.51 µM; hit rate 0.33% among 300,000; AID 1947;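 active means inhibition above the screen mean inhibition plus 3 SD, computed separately per campaign, cut at about 18% in these data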;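 further: inhibitors lower polarization as less probe binds the enzyme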
# PAD4 FP inh – PAD4 (human) enzyme inhibition; Q9UM07; recombinant PAD4, RCA probe fluorescence polarization; inhibition, % at 6.36 µM; hit rate 0.41% among 330,000; AID 485272;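 active means percent inhibition above a cutoff equal to the mean of all tested compounds plus 3 SD, cut at about 15% in these data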
# PME-1 primary – PME-1 (human) inhibition. Q9Y570. hit rate 0.53% among 320,000. AID 2130. inhibition, % at 5.9 µM. recombinant PME-1, FP-Rh probe fluorescence polarization;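 active means inhibition above the campaign mean of all compounds plus 3 SD, cut at about 26% in these data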;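 further: competitive labeling of PME-1 active site by serine hydrolase directed probe; inhibitors block probe labeling so polarization falls and inhibition rises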
# Target sequence (Q9Y570 whole entry, looked up): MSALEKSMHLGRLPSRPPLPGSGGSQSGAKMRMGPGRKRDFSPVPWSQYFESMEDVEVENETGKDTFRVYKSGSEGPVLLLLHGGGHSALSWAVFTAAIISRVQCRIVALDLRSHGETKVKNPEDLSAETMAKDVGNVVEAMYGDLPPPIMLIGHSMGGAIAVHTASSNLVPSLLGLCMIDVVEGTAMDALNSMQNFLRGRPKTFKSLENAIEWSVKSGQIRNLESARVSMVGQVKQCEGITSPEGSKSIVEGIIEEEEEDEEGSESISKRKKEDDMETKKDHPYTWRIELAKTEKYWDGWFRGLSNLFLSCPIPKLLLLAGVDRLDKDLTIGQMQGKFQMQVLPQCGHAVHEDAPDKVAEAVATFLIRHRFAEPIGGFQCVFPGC
# GSTO1 inh – GSTO1 inhibition, counter-screen for RBBP9 inhibitors; hit rate 1.1% among 300,000; AID 1974; inhibition, % at 5.96 µM; recombinant GSTO1, activity-based probe fluorescence polarization; P78417;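 active means inhibition above the campaign mean inhibition plus 3 SD, cut at about 35% in these data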
# Fam108b confirm – Fam108b (mouse) hydrolase inhibition, confirmation assay; shares compounds with Fam108B inh; recombinant Fam108b, FP-Rh probe fluorescence polarization; inhibition, % at 9.51 µM; hit rate 44% among 930;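 active means inhibition above a limit from the primary screen, the mean over all compounds plus 3 SD, cut at about 19% in these data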;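 further: inhibitors free the probe so polarization falls as inhibition rises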
# Fam108b inh – mouse ABHD17B inhibition. AID 588649. inhibition, % at 20 µM. shares compounds with Fam108B inh. recombinant Fam108b, gel-based ABPP, fluorophosphonate probe. hit rate 44% among 260; in the data active means inhibition above about 40%
# GSTO1 inh conf – confirmation of human GSTO1 inhibitors. shares compounds with GSTO1 inh. inhibition, % at 5.96 µM. hit rate 54% among 2,400. recombinant GSTO1, probe fluorescence polarization;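 active means inhibition above the primary screen's cutoff, its mean inhibition plus 3 SD, cut at about 35% in these data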;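 further: loss of polarization as inhibitors block binding of rhodamine sulfonate ester activity probe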
# LYPLA1 conf – counter-screen for PME1 inhibitors: confirmation of human LYPLA1 inhibitors. shares compounds with LYPLA1 inh. recombinant LYPLA1, FP-Rh probe fluorescence polarization. inhibition, % at 5.9 µM. hit rate 69% among 480;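 active means mean inhibition across replicates above the hit cutoff set in the primary screen, cut at about 15% in these data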;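 further: loss of FP-Rh probe labeling of LYPLA1 seen as lower polarization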
# LYPLA2 confirm – LYPLA2 (human) inhibition, confirmation counter-screen; shares compounds with LYPLA2 inh; recombinant LYPLA2, FP-Rh probe fluorescence polarization; inhibition, % at 5.9 µM; hit rate 72% among 1,100; AID 2232;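 active means mean inhibition across replicates above the hit cutoff set in the primary screen, cut at about 26% in these data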;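 further: blocked labeling of the enzyme by serine hydrolase FP-Rh probe lowers polarization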
# PAD4 FP conf – confirmation of human PAD4 inhibitors; shares compounds with PAD4 FP inh; recombinant PAD4, RCA probe fluorescence polarization; inhibition, % at 6.36 µM; hit rate 28% among 1,200; AID 488796;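 active means mean inhibition across replicates above the hit cutoff set by the earlier primary screen, cut at about 15% in these data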;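 further: inhibitors block active-site labeling by the probe so polarization falls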
# Numbers stand for hits; - = inactive; . = not tested or not shown.
SMILES,LYPLA2 inh,LYPLA1 inh,Fam108B inh,PAD4 FP inh,PME-1 primary,GSTO1 inh,Fam108b confirm,Fam108b inh,LYPLA1 conf,LYPLA2 confirm,others
O=c1/c(=C\c2cc([N+](=O)[O-])cc([N+](=O)[O-])c2O)sc2nc3ccccc3n12,-,16,52,-,-,-,39,.,-,.,
O=C(NCCc1ccc(Cl)cc1)C1CCCN1C(=O)Nc1ccc(F)cc1 (stereo unspecified),-,-,-,-,-,-,.,.,.,.,
C#CCOCCOCCOCCNc1nc(N2CCN(C(=O)[C@H]([C@@H](C)CC)n3cc([C@@H](N)Cc4ccc(O)cc4)nn3)CC2)nc(N2CCN(C(=O)[C@H](Cc3cc4ccccc4[nH]3)n3cc([C@@H](N)C(C)CC)nn3)CC2)n1 (stereo partly specified),-,-,-,-,-,-,.,.,.,.,
COc1cc(N=Nc2cccc(S(N)(=O)=O)c2)c2ccccc2c1N,-,14,34,-,30,-,-,.,-,.,
CCN(CC)CCSc1nnc2c3ccccc3n(CCc3ccccc3)c2n1,-,-,-,-,-,-,.,.,.,.,
COC(=O)CCC(=O)OC1(C)C(=O)C2=CN(Cc3ccco3)C(c3ccc(OC)cc3)=CC2=C(Br)C1=O (stereo unspecified),-,-,-,-,-,-,.,.,.,.,
O=C1C(CSCc2ccccc2)NC(=S)N1c1ccccc1 (stereo unspecified),50,29,71,-,89,-,-,.,-,-,
O=C(O)C1Nc2ccc(OC(F)(F)F)cc2C2C=CCC12 (stereo unspecified),-,-,22,-,-,48,-,.,.,.,GSTO1 inh conf=-
COc1ccc(C(=O)Cc2ccc3c(c2)OCO3)c(O)c1,-,-,-,-,-,-,.,.,.,.,
O=C1/C(=C/C=C/c2ccco2)SC(=S)N1c1ccc(O)cc1,-,-,19,-,-,46,-,.,.,.,GSTO1 inh conf=-
O=C(COc1ccc(Br)cc1)N1CCN(S(=O)(=O)/C=C/c2ccccc2)CC1,-,-,-,-,-,-,.,.,.,.,
O=c1c(O)cccc2cc(O)c(O)c(O)c12,-,-,49,-,-,51,31,-,.,.,GSTO1 inh conf=72
CN(c1ccccc1)S(=O)(=O)c1ccc(NC(=O)c2ccc(-c3ccccc3)cc2)cc1,30,22,45,-,64,-,80,95,26,35,
Cc1ccc(CSc2nnc([C@@H]3CCCN3C(=O)OC(C)(C)C)o2)cc1,-,-,-,-,-,-,.,.,.,.,
COc1ccc2c(c1)C(=NNc1ccc(C(=O)O)cc1)c1cc(OC)ccc1-2,37,28,30,-,-,-,30,-,19,-,
CCCn1nc([N+](=O)[O-])c(C(C#N)c2nc3ccccc3s2)c(Cl)c1=O (stereo unspecified),-,-,31,19,36,66,31,-,.,.,GSTO1 inh conf=44;PAD4 FP conf=23
COc1ccc(N=Nc2nc3cc(Br)c(Br)cc3n2C)c(OC)c1,-,-,31,-,61,40,-,.,.,.,GSTO1 inh conf=-
COc1ccc(/C=C/C(=O)c2ccc(OC)cc2OC)c(OC)c1,-,-,-,-,-,-,.,.,.,.,
CCOc1ccc2nc3cc(NCc4ccc(OC)cc4)ccc3c(N)c2c1,37,19,24,-,-,50,-,.,-,-,GSTO1 inh conf=-
C=CCC[C@H](Cc1ccc(F)cc1)C(=O)OC[C@@H](Cc1c[nH]c2ccccc12)NC(=O)[C@H](CC=C)CC(=O)N(CCO)Cc1ccccc1,.,.,.,-,.,.,.,.,.,.,
Fc1ccc(NC(=S)Nc2cccc3cnccc23)cc1,-,-,-,-,-,-,.,.,.,.,
